Bioassay records: PubChem, NMMLSC
The list is not random: actives were taken first. Their share in the collection is about 1.3%.
Efflux pump mplx = inhibitors of Candida efflux pumps in yeast, primary screen, S. cerevisiae, Nile Red, multiplex. S. cerevisiae Candida pump triplex. 330,000 tested, 0.44% active. inhibition, % at 10 µM;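 active = plate passing quality check with inhibition over a set limit, or well fluorescence over plate mean plus 4 SD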;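 also: Nile Red retained in pooled yeast measured as flow cytometry median fluorescence; higher means more Nile Red kept so more efflux inhibition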
CIT2-GFP yeast = modulators of CIT2-GFP expression in yeast, primary screen, S. cerevisiae, GFP fusion, multiplex flow cytometry, MLPCN library | 320,000 tested, 0.065% active | GFP response vs DMSO, % at 10 µM | S. cerevisiae CIT2-GFP strain, 3 h; 100 means same as DMSO wells | AID 2029, 2009;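 active = GFP response relative to DMSO above a set limit, near the screen mean plus 3 SD, cut at about 150% in these data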;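 also: ratio of well median GFP fluorescence to mean of DMSO wells on the plate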
LAP4-GFP MLPCN = modulators of LAP4-GFP expression in yeast, primary screen, S. cerevisiae, multiplex flow cytometry, MLPCN library; 320,000 tested, 0.34% active; GFP response vs DMSO, % at 10 µM; 3 h; median GFP as percent of DMSO wells; AID 2023, 2009;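 active = GFP response vs DMSO above a set limit, about the screen mean plus 3 SD, cut at about 150% in these data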
RPL19A TOR yeast = RPL19A-GFP expression modulators in yeast, primary screen, cell-based, S. cerevisiae, multiplex flow cytometry, MLPCN; percent response vs DMSO, % at 10 µM; S. cerevisiae RPL19A-GFP strain, 3 h; active compounds read low; 330,000 tested, 0.3% active;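 active = percent response vs DMSO below 50%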;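 also: median channel GFP fluorescence of the barcoded RPL19A-GFP strain; lower means less RPL19A-GFP as with rapamycin TOR inhibition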
MEP2 TOR yeast = modulators of MEP2-GFP levels in yeast, primary screen, S. cerevisiae, multiplex flow cytometry, MLPCN library. GFP response vs DMSO, % at 10 µM. 330,000 tested, 0.51% active. S. cerevisiae MEP2-GFP strain, 3 h; 100% = DMSO control level;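 active = GFP response versus DMSO above a set limit, roughly screen mean plus 3 SD, cut at about 180% in these data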;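 also: median GFP fluorescence of the barcode-gated MEP2-GFP cells per well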
AGP1-GFP MLPCN = modulators of AGP1-GFP expression in yeast TOR pathway, primary screen, cell-based, multiplex flow cytometry, S. cerevisiae, MLPCN library. 3 h; GFP as percent of DMSO wells. GFP response vs DMSO, % at 10 µM. 320,000 tested, 0.02% active. AID 2066, 2009;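 active = GFP response relative to DMSO above a set limit, near screen average plus 3 SD, cut at about 150% in these data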;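 also: median GFP channel fluorescence of the gated AGP1 strain per well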
Yeast cmpd fluor = counter-screen for efflux pump inhibitors: compound fluorescence | shares compounds with Efflux pump mplx | S. cerevisiae AD/pABC3, flow cytometry | fluorescence ratio to DMSO, % at 10 µM | 1,700 tested, 4% active;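 active = fluorescence ratio to DMSO above its plate's cutoff, the plate mean ratio plus 5 SD, cut at about 210% in these data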;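 also: unstained yeast with no Nile Red so the signal is compound autofluorescence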
CaMdr1 efflux inh = inhibitors of Candida albicans Mdr1 efflux, confirmation, flow cytometry, singleplex, Cherry Pick1 set | inhibition, % at 10 µM | shares compounds with Efflux pump mplx | S. cerevisiae AD/CaMDR1, Nile Red efflux | 1,700 tested, 1% active; in the data active = inhibition above about 26%;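 also: higher means more Nile Red retained so more efflux inhibition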
Cdr2 pump inh = inhibitors of Candida albicans Cdr2 efflux pump, confirmation, S. cerevisiae AD/CaCDR2, flow cytometry, cherry pick 1, singleplex; Nile Red retention ratio vs DMSO, % at 10 µM; shares compounds with Efflux pump mplx; 1,700 tested, 4% active; Nile Red retention; in the data active = Nile Red retention ratio vs DMSO above about 190%;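 also: higher ratio means more blocking of Cdr2 efflux of the dye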
CaCdr1 efflux inh = inhibitors of Candida albicans Cdr1 efflux pump, confirmation, S. cerevisiae AD/CaCDR1, flow cytometry, cherry pick 1, singleplex; Nile Red efflux; shares compounds with Efflux pump mplx; inhibition, % at 10 µM; AID 588522, 2011; 1,700 tested, 1% active;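 active = inhibition above the screen-wide mean plus twice its standard deviation, cut at about 32% in these data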
Of the large screens only hits and unclear results are named; the others gave an inactive call (follow-up assays come after a bar, where shown).

CC1N(C(=O)N2CCOCC2)CCN1S(=O)(=O)c1cccc(C(F)(F)F)c1 (configuration not stated)	none
Nc1nc2c(F)cccc2s1	Efflux pump mplx 2.2 | Yeast cmpd fluor inactive | CaMdr1 efflux inh inactive | Cdr2 pump inh inactive | CaCdr1 efflux inh inactive
CSc1ncccc1C(=O)NC1CCCCCCC1	none
COc1cc(S(=O)(=O)Nc2ccc3c(c2)C(=O)N(C)C3=O)ccc1NC(C)=O	none
Cn1cc(C(c2ccccn2)c2cn(C)c3ccccc23)c2ccccc21	Efflux pump mplx 57.3 | Yeast cmpd fluor inactive | CaMdr1 efflux inh 86.4 | Cdr2 pump inh inactive | CaCdr1 efflux inh 31.7
Cn1c(SCC(=O)NCC2CCCO2)nnc1-c1ccco1 (configuration not stated)	none
COc1ccc(C(=O)NCc2ccc3c(c2)OCO3)cc1S(=O)(=O)N(C)Cc1ccccc1	Efflux pump mplx 7.6 | Yeast cmpd fluor inactive | CaMdr1 efflux inh inactive | Cdr2 pump inh inactive | CaCdr1 efflux inh inactive
O=C(c1cc(-c2ccc(O)cc2)on1)N1CCc2ccccc2C1	none
CN(Cc1ccccc1)C(=O)COC(=O)CNS(=O)(=O)c1ccc2ccccc2c1	Efflux pump mplx 75 | Yeast cmpd fluor inactive | CaMdr1 efflux inh inactive | Cdr2 pump inh inactive | CaCdr1 efflux inh inactive
COc1ccc2c(c1)C(=O)N1[C@H]3c4cc(Cl)ccc4OC[C@@H]3[C@H](c3ccccc3)[C@]1(C)C(=O)N2	none | Yeast cmpd fluor inactive | CaMdr1 efflux inh inactive | Cdr2 pump inh inactive | CaCdr1 efflux inh inactive
CSc1nc2ccc(NS(=O)(=O)c3ccc([N+](=O)[O-])cc3)cc2s1	none
COc1cc2c(cc1OC)CN(C(=S)Nc1cccc(Cl)c1C)CC2	Efflux pump mplx 0.7 | Yeast cmpd fluor inactive | CaMdr1 efflux inh inactive | Cdr2 pump inh inactive | CaCdr1 efflux inh inactive
CCOC(=O)C(=NCC1CCCO1)NNc1ccccc1Cl (configuration not stated)	none
CCn1cc(/C=C/c2cc[n+](C)cc2)c2ccccc21	Efflux pump mplx 5.0 | Yeast cmpd fluor 726 | CaMdr1 efflux inh inactive | Cdr2 pump inh inactive | CaCdr1 efflux inh inactive
CCOC(=O)c1nn(-c2ccc(C)cc2)c(C)c1C(C)=O	none
Cc1nn(C(C)C(=O)N2CCCC2)c(=O)c2nn(-c3ccccc3)c(C)c12 (configuration not stated)	none
Brc1ccc(-c2csc(NC3=NCCCCC3)n2)cc1	Efflux pump mplx 7.6 | Yeast cmpd fluor inactive | CaMdr1 efflux inh inactive | Cdr2 pump inh inactive | CaCdr1 efflux inh inactive
O=C(c1ccc2c(c1)OCO2)N1CCC2(CC1)Oc1ccc(F)cc1C(=O)C21CC(c2ccccc2)=NO1 (configuration not stated)	Efflux pump mplx 85 | Yeast cmpd fluor inactive | CaMdr1 efflux inh 81 | Cdr2 pump inh inactive | CaCdr1 efflux inh 50
CCOc1ccccc1/C=N/NC(=O)c1nnn(-c2nonc2N)c1CN1CCCC1	none
CCCC(=O)Nc1ccc(C(=O)NNC(=O)c2cccs2)cc1	Efflux pump mplx 11 | Yeast cmpd fluor inactive | CaMdr1 efflux inh inactive | Cdr2 pump inh inactive | CaCdr1 efflux inh inactive
O=C(Nc1ccccc1-c1nnc(SCc2ccc(Cl)cc2)o1)c1ccccc1	Efflux pump mplx 0.5 | Yeast cmpd fluor inactive | CaMdr1 efflux inh inactive | Cdr2 pump inh inactive | CaCdr1 efflux inh inactive
COc1ccc(Cl)cc1NC(=O)CCc1nnc2ccc(N3CCN(C)CC3)nn12	none
COCc1cc(C)n(CC(=O)Nc2ccc(Cl)cc2Cl)c(=O)c1C#N	none
CC(CCC(=O)O)C1CC[C@H]2C3CCC4CC(=O)CCC4(C)[C@H]3CC(=O)C12C (some centres not stated)	none
CSc1nc2ccc(S(N)(=O)=O)cc2s1	Efflux pump mplx 12 | Yeast cmpd fluor inactive | CaMdr1 efflux inh inactive | Cdr2 pump inh inactive | CaCdr1 efflux inh inactive
COC(=O)c1ccc(C2OCC(C)(C)CO2)cc1	Efflux pump mplx 1.1 | Yeast cmpd fluor inactive | CaMdr1 efflux inh inactive | Cdr2 pump inh inactive | CaCdr1 efflux inh inactive
O=c1[nH][nH]c(-c2ccccc2O)c1C(C[N+](=O)[O-])c1ccccc1 (configuration not stated)	Efflux pump mplx 5.5 | Yeast cmpd fluor inactive | CaMdr1 efflux inh inactive | Cdr2 pump inh inactive | CaCdr1 efflux inh inactive
O=C(O)CCCN1C(=O)/C(=C/c2ccc(-c3nc4ccccc4s3)o2)SC1=S	none | Yeast cmpd fluor 220 | CaMdr1 efflux inh inactive | Cdr2 pump inh active | CaCdr1 efflux inh inactive
COc1ccc2c(c1)[C@H]1[C@H](CO2)[C@H](c2ccccc2)[C@]2(C)C(=O)Nc3cc(C)ccc3C(=O)N12	none
CCCN(CCC)S(=O)(=O)c1cccc(C(=O)N=c2sccn2C)c1	none
O=C(CSc1ccc(-c2cccnc2)nn1)Nc1ccc(F)c(F)c1	none
COc1cc(/C=C2\SC(=S)N(CC(=O)NC3=NCCS3)C2=O)cc(OC)c1OC	none
COc1ccc2sc(-c3ccccc3OC)c(-c3ccc(OCCN(C)C)cc3)c2c1	Efflux pump mplx 196 (no result: CIT2-GFP yeast, LAP4-GFP MLPCN, RPL19A TOR yeast, MEP2 TOR yeast, AGP1-GFP MLPCN) | Yeast cmpd fluor inactive | CaMdr1 efflux inh inactive | Cdr2 pump inh active | CaCdr1 efflux inh inactive
CCOC(=O)c1c(C)c(C)n(Cc2cccc(OC)c2OC)c1C	Efflux pump mplx 14 | Yeast cmpd fluor inactive | CaMdr1 efflux inh inactive | Cdr2 pump inh inactive | CaCdr1 efflux inh inactive
CCN(CC(=O)NCc1ccc(Cl)cc1)C(=O)C(C)Sc1ccccc1 (configuration not stated)	none
